From PubChem BioAssay (NCATS)
Inconclusive results are not listed. Calls of active or inactive are those of the source. Calls follow the shape of the dose curve; as a rule, active = well fitted curve in the direction sought with a large enough effect; inconclusive = small, poorly fitted or top-dose-only effect, or another doubt; inactive = no such curve, though single readings can be large; an effect the other way counts as inactive or inconclusive.

Assays:
[1] = molecular target: Cellular tumor antigen p53 (Homo sapiens) (UniProt P04637); test: Primary qHTS for small molecule compounds that upregulate eGFP-tagged delta133p53alpha (in N-terminal) cells. (AID 2060322); settings: NCI-H358 eGFP-delta133p53alpha fluorescence, 24 h; activation: stronger effect = higher value;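 also: cells pre-induced with doxycycline then dosed without doxycycline; series mostly up to about 56 µM; 0% = DMSO vehicle and 100% = reference activator; nearly all actives have a fitted effect of over 75% in size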
How it was run: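 NCI-H358 cells pre-induced 24 h with 10 ng/ml doxycycline for eGFP-delta133p53alpha, plated dox-free and exposed 24 h at 37C to titrated compounds. Fixed, Hoechst-stained; gated GFP peak intensity by laser scanning cytometry, normalized to DMSO (0%) and 57.5 uM 5-azacytidine (100%).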

[2] = molecular target: Aldehyde dehydrogenase, mitochondrial (Homo sapiens) (UniProt P05091); test: qHTS for Inhibitors of the Aldehyde Dehydrogenase Family (ALDH2) Primary screen (AID 2061308);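 also: plate controls were vehicle for no effect and reference inhibitor for full effect; nearly all actives have a fitted effect of over 55% in size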
[3] = molecular target: Retinaldehyde dehydrogenase 3 (Homo sapiens) (UniProt P47895); test: qHTS for Inhibitors of the Aldehyde Dehydrogenase Family (ALDH1A3) Validation screen (AID 2061312); also: % is scaled to controls: 0 for no effect and ±100 for the full control effect; nearly all actives have a fitted effect of over 45% in size
[4] = molecular target: Retinaldehyde dehydrogenase 3 (Homo sapiens) (UniProt P47895); test: qHTS for Inhibitors of the Aldehyde Dehydrogenase Family (ALDH1A3) Primary screen (AID 2061315);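 also: plate controls were DMSO vehicle for no effect and reference inhibitor for full effect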

Sequence of Cellular tumor antigen p53 (Homo sapiens) (P04637 whole entry, looked up): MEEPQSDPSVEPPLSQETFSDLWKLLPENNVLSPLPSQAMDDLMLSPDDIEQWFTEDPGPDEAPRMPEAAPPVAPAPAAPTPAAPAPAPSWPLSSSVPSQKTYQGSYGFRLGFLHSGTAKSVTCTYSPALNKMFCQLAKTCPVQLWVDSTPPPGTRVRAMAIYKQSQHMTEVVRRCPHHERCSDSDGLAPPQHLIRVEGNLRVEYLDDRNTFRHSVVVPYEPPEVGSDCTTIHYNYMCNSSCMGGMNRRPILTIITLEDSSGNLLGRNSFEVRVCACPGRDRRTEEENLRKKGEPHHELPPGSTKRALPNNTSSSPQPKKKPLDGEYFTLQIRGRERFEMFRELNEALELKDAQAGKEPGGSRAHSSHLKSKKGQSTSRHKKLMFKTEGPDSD

COc1cc(N)c(Cl)cc1C(=O)NC[C@@H]1CCN2CCC[C@@H]12
inactive: activation [1] -3.34% | Potency [2] | Potency [3] | Potency [4]

CC1=C(/C=C/C(C)=C\C=C\C(C)=C/C(=O)O)C(C)(C)CCC1
inactive: activation [1] 11.5% | Potency [2] | Potency [3] | Potency [4]

FC(F)(F)Oc1ccc(-c2ccc3nnc(C(F)(F)F)n3c2)cc1
inactive: activation [1] -3.34% | Potency [2] | Potency [3] | Potency [4]

CNC(=O)COC(=O)NCCC1CCN(c2cccc(C)n2)CC1
inactive: activation [1] 6.21% | Potency [2] | Potency [3] | Potency [4]

CC(C)CCNC(=O)c1ccc2c(c1)nc(Nc1n[nH]c3ccc(-c4ccccc4OC(F)(F)F)cc13)n2C1CCC(O)CC1 (stereo not given)
inactive: activation [1] 6.21% | Potency [2] | Potency [3] | Potency [4]

CCOC(=O)COc1ccc2c(c1)C[C@@H](NC[C@H](O)c1cccc(Cl)c1)CC2
inactive: activation [1] 11.9% | Potency [2] | Potency [3] | Potency [4]

CCN(CC)C(=O)C(c1ccccc1)N1CCN(c2ccc(NC(=O)c3ccccc3-c3cccnc3)cc2F)CC1 (stereo not given)
inactive: activation [1] -6.21% | Potency [2] | Potency [3] | Potency [4]

CC(C)(CO)c1cc2cc(NC(=O)C3(c4ccc5c(c4)OC(F)(F)O5)CC3)c(F)cc2n1CC(O)CO (stereo not given)
inactive: activation [1] 17.7% | Potency [2] | Potency [3] | Potency [4]

Cc1cc(C)nc(NS(=O)(=O)c2ccc(NC(=S)NC(=O)COc3ccc(Br)cc3Cl)cc2)n1
inactive: activation [1] -6.21% | Potency [2] | Potency [3] | Potency [4]

CCc1c(CC(N)=O)c2cc(OCCCP(=O)(O)O)ccc2n1Cc1ccccc1
inactive: activation [1] 2.86% | Potency [2] | Potency [3] | Potency [4]
